Several values for one entry are separate records, joined by “and”; a condition that tells them apart may be missing. Equal entries are not always repeated. Results filed as inconclusive are left out. Where a call stands in place of a potency, no number is given. Some compounds were tested as several samples or in several runs, with calls that do not always agree. Activity calls are given as the source filed them. Calls come from the whole dose curve; as a rule, active = well fitted cell-killing curve with a large enough effect; inconclusive = small, poorly fitted or top-dose-only effect, or effect the other way; inactive = flat fitted curve, though single readings scatter.
Columns and labels:
Assay in all cases: Primary qHTS to identify gynecologic anti-cancer compounds using libraries of approved drugs and bioactive compounds (AID 1345084); note: nearly all actives have a fitted effect of over 55% in size
CAOV3 = conditions: Gynecologic cancer cell panel viability, ATPlite luminescence, 48 h; series mostly up to 57.5 µM
Procedure, shortened: (§1)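 Cell viability after 48 h drug treatment, ATPlite luminescence readout; five doses.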

CASKI = conditions: Gynecologic cancer cell panel viability, ATPlite luminescence, 48 h; series mostly up to 57.5 µM
Procedure, shortened: as §1

Es-2 = conditions: Gynecologic cancer cell panel viability, ATPlite luminescence, 48 h; series mostly up to 57.5 µM
Procedure, shortened: as §1

HeLa = conditions: Gynecologic cancer cell panel viability, ATPlite luminescence, 48 h; series mostly up to 57.5 µM
Procedure, shortened: as §1

Hek293T = conditions: Gynecologic cancer cell panel viability, ATPlite luminescence, 48 h, control line for the selectivity index; series mostly up to 57.5 µM
Procedure, shortened: as §1

JEG-3 = conditions: Gynecologic cancer cell panel viability, ATPlite luminescence, 48 h; series mostly up to 57.5 µM
Procedure, shortened: as §1

OV90 = conditions: Gynecologic cancer cell panel viability, ATPlite luminescence, 48 h; series mostly up to 57.5 µM
Procedure, shortened: as §1

PA-1 = conditions: Gynecologic cancer cell panel viability, ATPlite luminescence, 48 h; series mostly up to 57.5 µM
Procedure, shortened: as §1

SKOV3 = conditions: Gynecologic cancer cell panel viability, ATPlite luminescence, 48 h; series mostly up to 57.5 µM
Procedure, shortened: as §1

Tov-21-G = conditions: Gynecologic cancer cell panel viability, ATPlite luminescence, 48 h; series mostly up to 57.5 µM
Procedure, shortened: as §1
Potency is the fitted concentration of half-maximal effect.

SMILES | Potency (CAOV3) | Potency (CASKI) | Potency (Es-2) | Potency (HeLa) | Potency (Hek293T) | Potency (JEG-3) | Potency (OV90) | Potency (PA-1) | Potency (SKOV3) | Potency (Tov-21-G)
CC1Cc2ccccc2N1NC(=O)c1ccc(Cl)c(S(N)(=O)=O)c1 (stereo unspecified) | inactive | inactive | inactive | inactive | inactive | inactive | inactive | inactive | inactive | inactive
O=C(OC1C[C@H]2CC[C@@H](C1)[N+]21CCCC1)C(O)(c1ccccc1)c1ccccc1 (stereo partly specified) | inactive | inactive | inactive | inactive | inactive | inactive | inactive | inactive | inactive | inactive
Cc1nccn1CC1CCc2c(c3ccccc3n2C)C1=O (stereo unspecified) | inactive | inactive | inactive | inactive | inactive | inactive | inactive | inactive | inactive | inactive
CCCCC(CC)COC(=O)C(C#N)=C(c1ccccc1)c1ccccc1 (stereo unspecified) | inactive | inactive | inactive | inactive | inactive | inactive | inactive | inactive | inactive | inactive
CNC[C@H](O)c1ccc(O)c(O)c1 | inactive | inactive | inactive | inactive | inactive | inactive | inactive | inactive | inactive | inactive
CCCS(=O)c1ccc2nc(NC(=O)OC)[nH]c2c1 (stereo unspecified) | inactive | inactive | inactive | – | – | inactive | inactive | 14.1 µM (active) | – | –
COc1cc2c(N3CCN(C(=O)Nc4ccc(OC(C)C)cc4)CC3)ncnc2cc1OCCCN1CCCCC1 | – | inactive | inactive | inactive | inactive | inactive | inactive | inactive | inactive | inactive
Cc1c(C(=O)NN2CCCCC2)nn(-c2ccc(Cl)cc2Cl)c1-c1ccc(Cl)cc1 | inactive | inactive | inactive | inactive | – | inactive | inactive | inactive | inactive | inactive
CC(C)C[C@H](NC(=O)[C@H](Cc1ccccc1)NC(=O)c1cnccn1)B(O)O | – | – | – | 316 nM (active) | – | inactive | 0.0447 µM (active) | – | 0.501 µM (active) | –
Cc1ccc(NC(=O)c2ccc(CN3CCN(C)CC3)cc2)cc1Nc1nccc(-c2cccnc2)n1 | – | inactive | – | inactive | – | – | 35.5 µM (active) | 25.1 µM (active) | – | –
CC[C@]1(O)C[C@H]2CN(CCc3c([nH]c4ccccc34)[C@@](C(=O)OC)(c3cc4c(cc3OC)N(C=O)[C@H]3[C@@](O)(C(=O)OC)[C@H](OC(C)=O)[C@]5(CC)C=CCN6CC[C@]43[C@@H]65)C2)C1 | inactive | – | 0.891 µM (active) | 891 nM (active) | – | – | 1.78 µM (active) | 0.199 µM (active) | – | –
CN(C)CCCC1(c2ccc(F)cc2)OCc2cc(C#N)ccc21 (stereo unspecified) | inactive | – | inactive | inactive | inactive | inactive | – | inactive | inactive | inactive
c1ccc2[nH]c(-c3cscn3)nc2c1 | inactive | – | – | inactive | – | inactive | inactive | inactive | inactive | inactive
CN(C)[C@@H](CCOc1cccc2ccccc12)c1ccccc1 | inactive | inactive | inactive | inactive | – | inactive | – | inactive | – | inactive
O=C1CCc2ccc(OCCCCN3CCN(c4cccc(Cl)c4Cl)CC3)cc2N1 | inactive | inactive | – | inactive | – | inactive | inactive | – | inactive | inactive
CC(C)Oc1ccc2c(=O)c(-c3ccccc3)coc2c1 | 22.4 µM (active) | – | 5.01 µM (active) | 28200 nM (active) | – | – | 22.4 µM (active) | 20 µM (active) | – | 15.8 µM (active)
CCc1nc(N)nc(N)c1-c1ccc(Cl)cc1 | inactive | – | 4.47 µM (active) | 14100 nM (active) | 7.94 µM (active) | inactive | 7.94 µM (active) | 7.94 µM (active) | inactive | 3.16 µM (active)
CN(C)C(=O)[C@H](O)[C@H](Cc1ccccc1)NC(=O)c1cc2cc(Cl)ccc2[nH]1 | inactive | inactive | inactive | inactive | – | inactive | inactive | inactive | inactive | inactive
Cc1cc(=O)c2c(O)c3c(O)cc(=O)c4c3c3c(cc(O)c1c23)C(C)(C)C=4O | 4.47 µM (active) | 2 µM (active) | 3.16 µM (active) | 2240 nM (active) | 2 µM (active) | – | – | 2.82 µM (active) | 3.55 µM (active) | 3.16 µM (active)
CN1CCC(=C2c3ccccc3CCc3sccc32)CC1 | inactive | inactive | inactive | inactive | inactive | inactive | – | inactive | – | inactive
COc1cc(C(C)=O)ccc1OCCCN1CCC(c2noc3cc(F)ccc23)CC1 | inactive | inactive | inactive | inactive | – | inactive | – | inactive | – | inactive

SMILES | Potency (CAOV3) | Potency (CASKI) | Potency (Es-2) | Potency (HeLa) | Potency (Hek293T) | Potency (JEG-3) | Potency (OV90) | Potency (PA-1) | Potency (SKOV3) | Potency (Tov-21-G)
O=C(O)c1cccnc1Nc1cccc(C(F)(F)F)c1 | inactive | inactive | inactive | – | inactive | inactive | – | inactive | inactive | inactive
OC(CN1CCN(c2cccc(Cl)c2)CC1)C(c1ccccc1)c1ccccc1 (stereo unspecified) | inactive | inactive | – | inactive | inactive | inactive | inactive | inactive | inactive | inactive
Cc1ccc(C(=O)c2cc(O)c(O)c([N+](=O)[O-])c2)cc1 | inactive | inactive | inactive | – | inactive | inactive | inactive | – | inactive | inactive
Cc1cc(C2CCCCC2)n(O)c(=O)c1 | 15.8 µM (active) | inactive | 14.1 µM (active) | inactive | 7.08 µM (active) | – | – | 2 µM (active) | 10 µM (active) | –
CCN(CC)CCOc1ccc(Cc2ccccc2)cc1 | – | inactive | inactive | inactive | inactive | inactive | – | – | – | inactive
Cc1ccc(Nc2nccc(N(C)c3ccc4c(C)n(C)nc4c3)n2)cc1S(N)(=O)=O | inactive | inactive | inactive | – | inactive | inactive | – | inactive | 14.1 µM (active) | –
CN(C)c1ccc2nc3ccc(=[N+](C)C)cc-3sc2c1 | 3.98 µM (active) | 7.08 µM (active) | 1.78 µM (active) | – | 14.1 µM (active) | 2 µM (active) | 12.6 µM (active) | 0.891 µM (active) | – | 10 µM (active)
CCCCc1ccc2nc(NC(=O)OC)[nH]c2c1 | inactive | – | 0.562 µM (active) | 398 nM (active) | – | – | 1.58 µM (active) | 0.282 µM (active) | – | 0.631 µM (active)
COC(=O)C1=C(C)NC(C)=C(C(=O)OCCCN2CCC(c3ccccc3)(c3ccccc3)CC2)C1c1cccc([N+](=O)[O-])c1 (stereo unspecified) | – | – | – | inactive | – | inactive | – | – | – | inactive
Cc1cccc(CN2CCN(C(c3ccccc3)c3ccc(Cl)cc3)CC2)c1 (stereo unspecified) | inactive | inactive | inactive | inactive | inactive | inactive | – | inactive | inactive | inactive
COc1c2occc2cc2ccc(=O)oc12 | inactive | inactive | inactive | inactive | – | inactive | inactive | inactive | inactive | inactive
CC(=O)O[C@H]1C(=O)[C@@]2(C)C([C@H](OC(=O)c3ccccc3)[C@]3(O)C[C@H](OC(=O)[C@H](O)[C@@H](NC(=O)c4ccccc4)c4ccccc4)C(C)=C1C3(C)C)[C@]1(OC(C)=O)CO[C@@H]1C[C@@H]2O (stereo partly specified) | inactive | – | 0.282 µM (active) | 79.4 nM (active) | inactive | inactive | inactive | – | – | –
CCCCN(CCCC)CCC(O)c1cc2c(Cl)cc(Cl)cc2c2cc(C(F)(F)F)ccc12 (stereo unspecified) | – | inactive | inactive | inactive | inactive | inactive | – | inactive | – | inactive
COC1=C(OC)C(=O)C(CCCCCCCCCCO)=C(C)C1=O | inactive | inactive | – | inactive | – | – | inactive | – | inactive | inactive
CCCCCCCCOc1ccccc1C(=O)Nc1ccc(C(=O)OCC[N+](C)(CC)CC)cc1 | – | – | inactive | inactive | inactive | inactive | inactive | – | – | inactive
Cc1nc(Nc2ncc(C(=O)Nc3c(C)cccc3Cl)s2)cc(N2CCN(CCO)CC2)n1 | 8.91 µM (active) | – | – | inactive | inactive | inactive | – | 0.251 µM (active) | 14.1 µM (active) | –
O=C(O)c1cc(=O)c2c(OCC(O)COc3cccc4oc(C(=O)O)cc(=O)c34)cccc2o1 | inactive | inactive | inactive | inactive | inactive | – | inactive | inactive | inactive | inactive
Cc1ncc([N+](=O)[O-])n1CC(C)O (stereo unspecified) | inactive | inactive | inactive | inactive | inactive | – | inactive | inactive | inactive | inactive
COc1cc(Nc2c(C#N)cnc3cc(OCCCN4CCN(C)CC4)c(OC)cc23)c(Cl)cc1Cl | 6.31 µM (active) | – | 6.31 µM (active) and 14.1 µM (active) | 25.1 µM (active) and inactive | – | – | – | 11.2 µM (active) | 10 µM (active) | –
CCCOc1ccc2nc(NC(=O)OC)[nH]c2c1 | inactive | – | 0.631 µM (active) | 282 nM (active) | – | 1 µM (active) | – | 0.282 µM (active) | – | 0.316 µM (active)
COc1ccccc1N1CCN(CCN(C(=O)C2CCCCC2)c2ccccn2)CC1 | inactive | inactive | inactive | inactive | – | – | inactive | inactive | inactive | inactive

Reference: PubChem BioAssay (NCATS)
